Our source for the Potency values is PubChem BioAssay (NCATS).

Records with an inconclusive call do not appear. Calls of active or inactive are those of the source. Calls come from the whole dose curve; as a rule, active = well fitted inhibition curve with a large enough effect; inconclusive = small, poorly fitted or top-dose-only effect; inactive = flat fitted curve, though single readings scatter.

Experiment in all cases: qHTS profiling for inhibitors of Plasmodium falciparum proliferation (AID 504749); note: nearly all actives have a fitted effect of over 60% in size
Holding throughout (conditions): P. falciparum in erythrocytes, SYBR Green DNA, 72 h; series mostly up to 28.7 µM

For experiment [1], the system named is 3D7. The gist of the method: (§1)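 P. falciparum-infected erythrocytes (0.3% parasitemia, 2.5% hematocrit final) were exposed to compounds for 72 h at 37 C in 5% CO2, then lysed with SYBR Green buffer overnight at room temperature; parasite DNA fluorescence was normalized to artemisinin and DMSO controls.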
The subject of experiment [2] is AS120. The gist of the method:
as §1

Experiment [3] deals with ATS189. In short, it runs like this:
as §1

For experiment [4], the system named is CP217. In short, it runs like this:
as §1

The subject of experiment [5] is CP335. In short, it runs like this: as §1
For experiment [6], the system named is DIV30. The gist of the method:
as §1

Experiment [7] concerns TAB165. The gist of the method: as §1
In experiment [8] the test system is CP237. In short, it runs like this: as §1
For experiment [9], the system named is CP256. The gist of the method: as §1
Experiment [10] relates to CP260. In short, it runs like this: as §1
The subject of experiment [11] is GB4. In short, it runs like this:
as §1

In experiment [12] the test system is PC15. The gist of the method:
as §1

Experiment [13] concerns CP185. The gist of the method: as §1
The test system of experiment [14] is CP194. In short, it runs like this:
as §1

The subject of experiment [15] is CP238. The gist of the method:
as §1

In experiment [16] the test system is CP252. The gist of the method: as §1
The subject of experiment [17] is CP265. In short, it runs like this:
as §1

Experiment [18] relates to CP268. The gist of the method: as §1
The test system of experiment [19] is CP291. In short, it runs like this: as §1
For experiment [20], the system named is SC27B. The gist of the method: as §1
Potency is the fitted concentration of half-maximal effect.

For `COC(=O)C1[C@@H](OC)C(OC(=O)COc2ccc(OC)cc2)C[C@@H]2CN3CCc4c([nH]c5cc(OC)ccc45)[C@H]3C[C@H]12` (stereo not given in full), the Potency in experiment [1] was 10 µM (active); in [2], 11.2 µM (active); in experiment [3], 11.2 µM (active); in [4] it was 11.2 µM (active); in experiment [5] it was 12 µM (active); in [6] it was 8.49 µM (active). Further, in experiment [7], the Potency is 12.6 µM (active).

`CCC1OC(=O)C[C@H](O)C(C)[C@@H](O[C@@H]2OC(C)C(O)C(N(C)C)C2O)C(CCN2CC(C)CC(C)C2)CC(C)C(=O)/C=C/C(C)=C\[C@@H]1COC1OC(C)C(O)C(OC)C1OC` (stereo not given in full): the Potency entry in [1] and in experiment [12] was “inactive” each time. Further, the Potency in experiment [8] was 5.01 µM (active); in experiment [9], 8.91 µM (active); in experiment [10], 11.2 µM (active); in experiment [5], 9.53 µM (active); in experiment [11] it was 7.57 µM (active).

In the case of `O=C1Oc2ccccc2C(=O)C1C(CC(O)c1ccc(-c2ccc(Br)cc2)cc1)c1ccccc1` (stereo not given), the Potency entry in [1], in [2], in experiment [13], in experiment [14], in [4] and in [8] was “inactive” throughout. For the same compound, the Potency entry in experiment [15], in [16], in experiment [10], in [17], in experiment [18] and in [19] was “inactive” throughout. Also, the Potency entry in experiment [6], in [11], in experiment [12], in experiment [20] and in experiment [7] was “inactive” in each case.

As to `Cc1cncc(C(=O)O)[n+]1[O-]`, the Potency result in experiment [1], in experiment [14], in experiment [8], in experiment [10], in experiment [18] and in experiment [19] was “inactive” throughout. Besides, the Potency entry in experiment [5], in experiment [6], in experiment [11], in experiment [12] and in experiment [20] was “inactive” in each case.

`CCC(C)C(N)C(=O)O` (stereo not given): the Potency entry in experiment [1], in experiment [2], in [3], in [13], in experiment [14] and in experiment [4] was “inactive” in each case. Moreover, the Potency result in [8], in experiment [15], in experiment [16], in experiment [9], in [10] and in experiment [17] was “inactive” in each case. The Potency entry in experiment [18], in experiment [19], in experiment [5], in experiment [6], in experiment [12] and in experiment [20] was “inactive” throughout. Besides, the Potency result in experiment [7] is “inactive”.

Consider `NC(C(=O)O)C(O)c1ccc(O)c(O)c1` (stereo not given), for which the Potency in [1] is 8.91 µM (active). Further, in experiment [12], the Potency result is “inactive”.

For `CNC1CCc2cc(OC)c(OC)c(OC)c2-c2ccc(OC)c(=O)cc21` (stereo not given), the Potency result in [2], in experiment [3], in experiment [13], in experiment [14], in [4] and in [15] was “inactive” throughout. Moreover, the Potency entry in [16], in experiment [9], in experiment [10], in [17], in [18] and in [19] was “inactive” each time. The Potency result in [5], in [11], in experiment [12], in experiment [20] and in experiment [7] was “inactive” throughout.

For `CCN(CC)CCOCCOC(=O)C(CC)(CC)c1ccccc1` (tested in a mixture with another compound), the Potency result in experiment [1] was “inactive”. Besides, the Potency in experiment [9] was 5.62 µM (active); in experiment [17], 1.12 µM (active); in [11], 8.49 µM (active).

As to `C=C1CC[C@H](O)C/C1=C/C=C1\CCC[C@]2(C)[C@@H]([C@H](C)CC[C@@H](O)C(C)(C)O)CC[C@@H]12`, the Potency was 10 µM (active) in experiment [2]; 10 µM (active) in [8]; 13.5 µM (active) in experiment [6]; 11.2 µM (active) in experiment [20]; 14.1 µM (active) in experiment [7]. Besides, in experiment [18], the Potency entry was “inactive”.

`C[C@]12CCC(=O)C=C1[C@@H]1C[C@H]1[C@H]1[C@@H]3[C@@H]4C[C@H]4[C@@]4(CCC(=O)O4)[C@@]3(C)CC[C@@H]12`: the Potency result in experiment [2], in [3], in experiment [13], in experiment [4], in [8] and in experiment [15] was “inactive” throughout. Besides, the Potency result in [16], in experiment [9], in experiment [10], in experiment [17], in experiment [18] and in experiment [19] was “inactive” each time. Besides, the Potency entry in [5], in [11], in experiment [12], in experiment [20] and in experiment [7] was “inactive” throughout.

With `C[C@H](CN1c2ccccc2Sc2cccnc21)N(C)C`, the Potency is 11.2 µM (active) in [2]; 5.01 µM (active) in [3]; 11.2 µM (active) in [13]; 2 µM (active) in [8]; 10 µM (active) in [15]; 11.2 µM (active) in experiment [16]. Further, the Potency is 8.91 µM (active) in experiment [10]; 6.01 µM (active) in experiment [5]; 6.75 µM (active) in experiment [11]; 8.91 µM (active) in [20]; 11.2 µM (active) in experiment [7].

For the compound `CCC1OC(=O)C[C@@H](O)[C@H](C)[C@@H](OC2OC(C)CC(N(C)C)C2O)[C@@H](CC=O)C[C@@H](C)C(=O)/C=C/[C@]2(C)OC2C1C` (stereo not given in full), the Potency in experiment [13] is 2 µM (active); in experiment [8] it was 5.01 µM (active); in [16], 3.55 µM (active); in [9] it was 2.24 µM (active); in experiment [5], 1.2 µM (active). Besides, in experiment [12], the Potency result was “inactive”.

For the compound `C=C1CC[C@H](O)C/C1=C/C=C1\CCC[C@]2(C)[C@@H]([C@H](C)CCCC(C)(C)O)CC[C@@H]12`, the Potency was 10 µM (active) in experiment [2], 9.53 µM (active) in experiment [6] and 12.6 µM (active) in experiment [7]. Moreover, the Potency entry in experiment [14], in experiment [18] and in [19] was “inactive” each time.
